Source: PubChem BioAssay AID504834 (National Center for Advancing Translational Sciences (NCATS), 2011)
In all, about 320,000 compounds went through this assay and about 22,000 (6.9%) were called active. Another 27% or so got no clear call; they are omitted. The list comes from a sample in which actives are over-represented; it also holds similar structures and randomly drawn compounds. A call without a number means that no potency is given here. Values without a mark were called inactive. Calls follow the shape of the dose curve; as a rule, active = well fitted inhibition curve with a large enough effect; inconclusive = small, poorly fitted or top-dose-only effect, or another doubt; inactive = no such curve, though single readings can be large or run the other way.
Potency is read from the fitted curve at half-maximal effect.

Test: Primary qHTS for delayed death inhibitors of the malarial parasite plastid, 96 hour incubation
Details: P. falciparum luciferase reporter growth; series mostly up to 28.7 µM
How it was run: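 Cell-based qHTS: luciferase-tagged P. falciparum in erythrocytes (2% hematocrit, 0.05% parasitemia final) incubated with compounds for 96 hours, 37 C, 5% CO2; luciferase detection reagent then added and luminescence measured.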
For `O=C(COc1ccccc1O)NC1CCCC1`, the Potency was “inactive”. With `Cc1ccc(NC(=O)CN(C)C(=O)Cn2nnc(-c3ccccc3)n2)cc1` the Potency was “inactive”. With `COc1ccc(F)cc1C(=O)COC(=O)c1n[nH]c(=O)c2ccccc12` the Potency was “inactive”. For `COc1ccc(C)cc1N(C(=O)Cn1nnc(-c2ccc(C)o2)n1)C(C(=O)NC1CCCC1)c1ccncc1` (stereo not given), the Potency was 8.28 µM (active). `COCCCN1C(=O)c2ccc(C(=O)Nc3ccc(OC)cc3OC)cc2C1=O` showed an activity change, negative = inhibition of 25.7% [at 5.75 µM]. With `CCC(C)N(C(=O)COC(=O)c1nc(Cl)ccc1Cl)C1CCS(=O)(=O)C1` (stereo not given) the Potency was “inactive”. For `CCCNS(=O)(=O)c1ccc2c(c1)CCCN2C(C)=O`, the Potency was “inactive”. In the case of `CCCCn1c(N)c(N(CCOC)C(=O)c2cccc(OCc3ccccc3)c2)c(=O)[nH]c1=O`, the Potency is reported as “inactive”. With `Cc1cc(N2CCN(Cc3ccc4c(c3)OCO4)CC2)n2ncnc2n1` the Potency was “inactive”. In the case of `CC(=O)Oc1ccccc1C1=NN(C(C)=O)C(c2ccccc2)C1` (stereo not given), the Potency is reported as “inactive”. For `O=C(COC(=O)Cc1ccc(F)cc1)Nc1cc(S(=O)(=O)N2CCOCC2)ccc1N1CCCC1`, the Potency was “inactive”. With `COCCNc1ncnc2c1nc1n2CCCC1` the Potency was “inactive”. In the case of `COc1ccccc1C1/C(=C(/O)c2ccc(C)cc2)C(=O)C(=O)N1Cc1ccco1` (stereo not given), the Potency is reported as “inactive”. In the case of `Cc1nc2nc(SCC(=O)NCc3ccco3)nn2c(C)c1Cc1ccccc1`, the Potency is reported as 10.4 µM (active). For `COc1ccc(-c2nc(CS(=O)CC(=O)NCc3ccccn3)c(C)o2)cc1` (stereo not given), the Potency was 11.7 µM (active). With `O=C(c1ccc(Cl)s1)N(Cc1nnc(-c2ccccc2Cl)o1)C1CC1` the Potency was “inactive”. With `Cc1c(C(=O)N2CCCc3ccccc32)sc2nc(-c3ccccc3)cn12` the Potency was “inactive”. For `Cc1ccc(OCCNC(=O)CCNS(=O)(=O)c2ccc(Br)cc2)cc1`, the Potency was “inactive”. In the case of `CSc1nsc(SCC(=O)Nc2cc(C(=O)O)ccc2C)n1`, the Potency is reported as “inactive”. In the case of `O=C(O)c1[nH]c2ccccc2c1C(c1cccc(O)c1)c1c(C(=O)O)[nH]c2ccccc12`, the Potency is reported as “inactive”. In the case of `COc1ccc(C2SCCN2S(=O)(=O)c2ccccc2)cc1OC` (stereo not given), the Potency is reported as “inactive”. For `CC(=O)N1c2ccc(S(=O)(=O)N3CCCC(C(=O)Nc4cccc(F)c4)C3)cc2CC1C` (stereo not given), the Potency was 11.7 µM (active). In the case of `CCCCn1c(N)c(N(CC(C)C)C(=O)C2CSC3(C)CCC(=O)N23)c(=O)[nH]c1=O` (stereo not given), the Potency is reported as “inactive”. In the case of `N#Cc1c(C(F)(F)F)cc(-c2cccs2)nc1N1CCCCC1`, the Potency is reported as 10.4 µM (active). With `COc1cccc(OCc2nnc3n2N=C(c2ccccc2)C(CC(=O)O)S3)c1` (stereo not given) the Potency was “inactive”. For `O=C(c1ccc(S(=O)(=O)N2CCCC2)cc1)N1CCN(c2ccccc2F)CC1`, the Potency was 4.65 µM (active). In the case of `COc1ccc(C(=O)NNS(=O)(=O)c2ccc(C)cc2)cc1`, the Potency is reported as “inactive”. In the case of `O=C(N1CCOCC1)N(Cc1ccccc1)c1ccccn1`, the Potency is reported as “inactive”. With `CCCCc1ccc(NC(=S)NCCCN2CCOCC2)cc1` the Potency was “inactive”. In the case of `CC(C)(CNCC(O)c1ccccc1)N1CCOCC1` (stereo not given), the Potency is reported as 5.86 µM (active). With `COc1ccc(C2CC(c3ccccc3)=NN2C(=O)c2ccc(Cl)c([N+](=O)[O-])c2)cc1` (stereo not given) the Potency was “inactive”. With `COc1cccc2c(N/N=C/c3ccco3)cc(C)nc12` the Potency was “inactive”. For `Oc1ccc(C2Nc3cccc4cccc(c34)N2)cc1`, the Potency was 10.4 µM (active). With `Cn1c(=O)c2c(SCC(=O)N3CCOCC3)nc(C3CC3)nc2n(C)c1=O` the Potency was “inactive”. In the case of `CSc1ccccc1NC(=O)c1cc(Cl)sc1Cl`, the Potency is reported as “inactive”. In the case of `CCOc1cccc(NC(=O)C2CCCN(S(=O)(=O)c3ccc(OC)cc3)C2)c1` (stereo not given), the Potency is reported as “inactive”. In the case of `CN1/C(=c2/s/c(=C3/C(=O)N(c4ccccc4)NC3=Nc3ccccc3)n(C)c2=O)C(C)(C)c2ccccc21`, the Potency is reported as 11.7 µM (active). With `CCOc1cc(CN2CCCC(CO)(Cc3ccc(F)cc3F)C2)ccc1OC` (stereo not given) the Potency was “inactive”. For `COC(=O)c1c(NC(=O)C(=O)N2CCCCC2)sc2c1CC(C)(C)OC2`, the Potency was “inactive”. For `O=C(COC(=O)/C=C/c1cccs1)NC1CCCCC1`, the Potency was “inactive”. With `CC(NC(=O)CCCC1CCCCC1)c1ccc(S(N)(=O)=O)cc1` (stereo not given) the Potency was “inactive”. For `Cc1cc(C)nc(NS(=O)(=O)c2ccc(N3C(=O)C4CCCCC4C3=O)cc2)n1` (stereo not given), the Potency was “inactive”. For `COc1ccc(CNC(=O)C2CC(c3ccc(C(F)(F)F)cc3)=NO2)cc1` (stereo not given), the Potency was “inactive”. In the case of `CCOC(=O)c1cccc(NC(=O)CN2C(=O)C3CC=CCC3C2=O)c1` (stereo not given), the Potency is reported as “inactive”. With `CCOCN(C(=O)Cn1c(C(C)O)nc2ccccc21)c1c(C)cccc1CC` (stereo not given) the Potency was 8.28 µM (active). In the case of `COc1ccccc1C(=O)NC(CCSC)C(=O)NNC(=O)c1csc(N2CCOCC2)n1` (stereo not given), the Potency is reported as “inactive”. With `Cc1cc(N2CCN(c3ccc(F)cc3)CC2)n2ncnc2n1` the Potency was “inactive”. For `O=[N+]([O-])c1ccccc1/C=C/CN1CCCC(CO)C1` (stereo not given), the Potency was “inactive”. For `COc1cccc(N2CC(NS(=O)(=O)c3cccs3)CC2=O)c1` (stereo not given), the Potency was “inactive”. With `COc1ccc2oc(=O)c(C(=O)N3CCCc4ccccc43)cc2c1` the Potency was “inactive”. With `Cn1c(SCC(=O)OC2CCCCC2)nnc1-c1ccc(S(=O)(=O)N2CCCC2)cc1` the Potency was 2.33 µM (active). For `Cc1ccsc1C(=O)N[C@@H](C)c1nnc2ccccn12`, the Potency was “inactive”. In the case of `COc1ccc(CCNc2cc(C)nc3c(-c4ccc(Cl)cc4)c(C)nn23)cc1OC`, the Potency is reported as 10.4 µM (active). For `COc1ccc(C2NC(=O)c3ccccc3N2)cc1` (stereo not given), the Potency was “inactive”. With `Cc1ccc(NC(=O)CCC(=O)c2ccc(Br)cc2)cc1` the Potency was “inactive”. With `O=C1CC2(CCN(C(=O)COc3ccc(F)cc3)CC2)Oc2ccccc21` the Potency was “inactive”. In the case of `Cc1ccc(NC(=O)CCN2CCc3ccccc3C2)cc1`, the Potency is reported as “inactive”. With `Nc1c(N(Cc2ccco2)C(=O)c2cccc(F)c2)c(=O)[nH]c(=O)n1Cc1ccccc1` the Potency was “inactive”. For `CC(C(=O)N(C)CC(=O)Nc1ccccc1C(F)(F)F)N1C(=O)c2ccccc2C1=O` (stereo not given), the Potency was “inactive”. With `CCCS(=O)(=O)Nc1ccc(-c2cn3c(n2)SCC3)cc1` the Potency was “inactive”. With `O=C(NCc1ccccc1CN1CCCC1)c1cccc(S(=O)(=O)Nc2ccc(F)cc2)c1` the Potency was 10.4 µM (active). In the case of `CC(=O)c1cccc(NC(=S)N2CCCC2)c1`, the Potency is reported as “inactive”. For `Cc1nc(SCC(=O)NC2CCCCC2C)c(C#N)c(C)c1C` (stereo not given), the Potency was “inactive”. For `O=[N+]([O-])c1cccc(S(=O)(=O)NCc2ccccn2)c1`, the Potency was “inactive”. For `CC1CCN(c2ccc([N+](=O)[O-])c(SCCO)c2)CC1`, the Potency was “inactive”.
